Among the data in PubChem BioAssay (NCI) are growth inhibition values, retold here.

About 79,000 compounds went through this panel and 15% of them were active in at least one assay; those are over-represented in the sample as a whole. Unmarked numbers belong to inactive results. Activity calls are given as the source filed them. No stated cut-off is given here; in the data, active means growth inhibition above about 70%; inactive means the rest.

Test [1] is described as follows: NCI Yeast Anticancer Drug Screen. Data for the rad50 strain (AID 155).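 Further: 0% = growth of vehicle-only cultures of the same strain.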 The following applies: S. cerevisiae rad50 strain growth inhibition, stronger effect = higher value. The gist of the method: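 Genetically altered yeast (DNA repair pathway); compound treatment; growth inhibition vs vehicle ctrl.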
Test [2] is described as follows: NCI Yeast Anticancer Drug Screen. Data for the mec2-1 strain (AID 157). Particulars: S. cerevisiae mec2-1 strain, stronger effect = higher value. The gist of the method:
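Test agents were screened against the mec2-1 yeast strain, with defined DNA repair or cell cycle alteration. Growth was scored as inhibition against vehicle-only controls.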

Test [3] in a line: NCI Yeast Anticancer Drug Screen. Data for the sgs1 mgt1 strain (AID 161).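 Further: 0% = growth of cultures given vehicle only.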 Particulars: S. cerevisiae sgs1 mgt1 strain, stronger effect = higher value. A digest of the protocol: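 Read-out: growth inhibition vs vehicle controls. Cells: mutant yeast strain deficient in DNA damage repair.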
A short description of test [4]: NCI Yeast Anticancer Drug Screen. Data for the cln2 rad14 strain (AID 165).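 Further: 0% = growth equal to vehicle treated cultures.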 Particulars: S. cerevisiae cln2 rad14 strain, stronger effect = higher value. The gist of the method:
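Growth of compound-exposed yeast (cln2 rad14 genotype) measured and expressed as inhibition relative to vehicle.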

The nature of test [5]: NCI Yeast Anticancer Drug Screen. Data for the bub3 strain (AID 167). Particulars: S. cerevisiae bub3 mutant strain, stronger effect = higher value. A digest of the protocol: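 Yeast carrying a defined mutation is treated with each compound, and growth is compared with that of vehicle-exposed cells to give inhibition.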
Test [6] in a line: NCI Yeast Anticancer Drug Screen. Data for the mlh1 rad18 strain (AID 175). Particulars: S. cerevisiae mlh1 rad18 strain growth inhibition, stronger effect = higher value. A digest of the protocol: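 In this whole-cell yeast screen, a strain with altered DNA damage repair is challenged with compound, and its growth is measured against matched vehicle-treated controls.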
[7] abbreviates: at 5.0 µM (retest, dose inferred, filed as 0.5).
Where [8] appears, read: at 50.0 µM (retest, dose inferred, filed as 5.0).

For `CCC(CC)(c1ccccc1)C(O)c1ccccc1` (stereo unspecified), the growth inhibition in test [1] (setting [7]) was 11%; in test [1] (setting [8]), 94% (active); in test [2] (setting [7]), -1%; in test [2] (setting [8]), 98% (active); in test [3] (setting [7]) it was 6%; in test [3] (setting [8]), 98% (active). Moreover, the growth inhibition is 7% in test [4] (setting [7]); 95% (active) in test [4] (setting [8]); 6% in test [5] (setting [7]); 94% (active) in test [5] (setting [8]); 2% in test [6] (setting [7]); 96% (active) in test [6] (setting [8]).
`N#Cc1ccc(Br)cc1[N+](=O)[O-]`: the growth inhibition in test [1] (setting [7]) is 45%; in test [1] (setting [8]) it was 64%; in test [1] (at 50.0 µM), 91.2% (active); in test [2] (setting [7]) it was 41%; in test [2] (setting [8]) it was 63%; in test [2] (at 50.0 µM), 93.2% (active). Moreover, the growth inhibition in test [3] (setting [7]) was 74% (active); in test [3] (setting [8]), 100% (active); in test [4] (setting [7]), 90% (active); in test [4] (setting [8]) it was 100% (active); in test [5] (setting [7]) it was 87% (active); in test [5] (setting [8]), 100% (active). Further, the values for the growth inhibition in test [6] (setting [7]), in test [6] (setting [8]) and in test [6] (at 50.0 µM) were 33%, 61% and 92% (active), respectively.
With `CCN1/C(=C/C(C)=C/c2sc3ccc4ccccc4c3[n+]2CC)Sc2ccc3ccccc3c21`, the growth inhibition in test [1] (setting [7]) was 28%; in test [1] (setting [8]) it was 30%; in test [1] (at 50.0 µM), 79.8% (active); in test [2] (setting [7]), 30%; in test [2] (setting [8]) it was 36%; in test [2] (at 50.0 µM), 82% (active). Moreover, the growth inhibition in test [3] (setting [7]) was -7%; in test [3] (setting [8]) it was 42%; in test [3] (at 50.0 µM) it was 81.7% (active); in test [5] (setting [7]), 43%; in test [5] (setting [8]) it was 10%; in test [5] (at 50.0 µM), 73.2% (active). For the same compound, the growth inhibition in test [6] (setting [7]) is 41%; in test [6] (setting [8]), 35%; in test [6] (at 50.0 µM), 69.9%.
For the compound `O=C(c1ccccc1)N(CCCl)C(=O)N(CCCl)C(=O)c1ccccc1`, the growth inhibition in test [1] (setting [7]) is 47%; in test [1] (setting [8]), 56%; in test [1] (at 50.0 µM) it was 78% (active); in test [2] (setting [7]), 68%; in test [2] (setting [8]), 52%; in test [2] (at 50.0 µM), 48.9%. Also, the growth inhibition in test [3] (setting [7]) was -7%; in test [3] (setting [8]) it was 68%; in test [4] (setting [7]), 45%; in test [4] (setting [8]), 56%; in test [5] (setting [7]), 23%; in test [5] (setting [8]) it was 64%. The results for the growth inhibition in test [6] (setting [7]), in test [6] (setting [8]) and in test [6] (at 50.0 µM) were 31%, 36% and 68%, respectively.
For `CN(C)CNC(=S)S`, the growth inhibition is 98% (active) in test [1] (setting [7]); 99% (active) in test [1] (setting [8]); 97% (active) in test [2] (setting [7]); 100% (active) in test [2] (setting [8]); 100% (active) in test [3] (setting [7]); 100% (active) in test [3] (setting [8]). For the same compound, the growth inhibition in test [4] (setting [7]) is 97% (active); in test [4] (setting [8]), 51%; in test [5] (setting [7]), 99% (active); in test [5] (setting [8]) it was 100% (active); in test [6] (setting [7]), 97% (active); in test [6] (setting [8]), 98% (active).
On to `CC1=NN(c2ccccc2)C(=O)C1(Br)Br`, for which the growth inhibition was 37% in test [1] (setting [7]); 64% in test [1] (setting [8]); 92.7% (active) in test [1] (at 50.0 µM); 44% in test [2] (setting [7]); 71% (active) in test [2] (setting [8]); 94% (active) in test [2] (at 50.0 µM). The growth inhibition in test [3] (setting [7]) is 23%; in test [3] (setting [8]) it was 99% (active); in test [4] (setting [7]), 43%; in test [4] (setting [8]), 99% (active); in test [5] (setting [7]), 49%; in test [5] (setting [8]), 98% (active). Besides, the values for the growth inhibition in test [6] (setting [7]), in test [6] (setting [8]) and in test [6] (at 50.0 µM) were 32%, 58% and 93.3% (active), respectively.
On to `O=C1CCC2(C=C(Br)C(=O)C(Br)=C2)O1`, for which the growth inhibition is 42% in test [1] (setting [7]); 87% (active) in test [1] (setting [8]); 91.8% (active) in test [1] (at 50.0 µM); 46% in test [2] (setting [7]); 96% (active) in test [2] (setting [8]); 93.5% (active) in test [2] (at 50.0 µM). For the same compound, the growth inhibition in test [3] (setting [7]) is 92% (active); in test [3] (setting [8]), 99% (active); in test [4] (setting [7]), 91% (active); in test [4] (setting [8]), 99% (active); in test [5] (setting [7]), 92% (active); in test [5] (setting [8]) it was 100% (active). Also, the growth inhibition in test [6] (setting [7]) is 31%; in test [6] (setting [8]), 94% (active); in test [6] (at 50.0 µM) it was 92.3% (active).
As to `COc1ccc(/C(C#N)=C/c2cccc(N)c2)cc1`, the growth inhibition is 6% in test [1] (setting [7]); 16% in test [1] (setting [8]); 3% in test [2] (setting [7]); 10% in test [2] (setting [8]); 1% in test [3] (setting [7]); 27% in test [3] (setting [8]). In addition, the growth inhibition in test [4] (setting [7]) is 2%; in test [4] (setting [8]), 2%; in test [5] (setting [7]), 13%; in test [5] (setting [8]), 42%; in test [6] (setting [7]), -30%; in test [6] (setting [8]), 12%.
For the compound `Nc1ncnc2c(C3OC(CO)C(O)C3O)c[nH]c12` (stereo unspecified), the growth inhibition in test [1] (setting [7]) was 26%; in test [1] (setting [8]), 92% (active); in test [2] (setting [7]), 14%; in test [2] (setting [8]) it was 92% (active); in test [3] (setting [7]) it was 35%; in test [3] (setting [8]) it was 96% (active). Besides, the growth inhibition is 89% (active) in test [3] (at 50.0 µM); 28% in test [4] (setting [7]); 82% (active) in test [4] (setting [8]); 88.2% (active) in test [4] (at 50.0 µM); 45% in test [5] (setting [7]); 94% (active) in test [5] (setting [8]). Also, the growth inhibition was 71.1% (active) in test [5] (at 50.0 µM), 36% in test [6] (setting [7]) and 94% (active) in test [6] (setting [8]).
`O=C1C=CC(=O)N1C1CCCCCCCCCCC1`: the growth inhibition in test [1] (setting [7]) was 32%; in test [1] (setting [8]), 66%; in test [1] (at 50.0 µM) it was 83.5% (active); in test [2] (setting [7]), 46%; in test [2] (setting [8]), 58%; in test [2] (at 50.0 µM), 86% (active). Besides, the growth inhibition in test [3] (setting [7]) was 44%; in test [3] (setting [8]), 98% (active); in test [4] (setting [7]), 56%; in test [4] (setting [8]) it was 98% (active); in test [5] (setting [7]), 71% (active); in test [5] (setting [8]) it was 97% (active). Besides, the growth inhibition in test [6] (setting [7]) was 30%; in test [6] (setting [8]) it was 61%; in test [6] (at 50.0 µM) it was 79.4% (active).
